The whole screen tested about 1,300 compounds, of which about 30 (2%) were called active. Roughly 10% stayed inconclusive and do not appear here. Calls come from the whole dose curve; as a rule, active = well fitted inhibition curve with a large enough effect; inconclusive = small, poorly fitted or top-dose-only effect; inactive = flat fitted curve, though single readings scatter. Shown is part of a subset that was picked to be rich in actives.
Assay: qHTS for antagonists of the Thyroid Stimulation Hormone Receptor: Hit Validation in HTRF Activity in a Luteinizing Hormone Receptor Cell Line
Settings: LHR-expressing cell line, cAMP HTRF, antagonist mode; series mostly up to 58 µM; activity change, negative = inhibition: at the top concentration
Source text: The thyroid-stimulating hormone receptor (TSHR) is a member of the 7 trans-membrane-spanning receptor (7TMR) family of cell surface receptors. TSHR-mediated hyperthyroidism is important in thyroid pathology. The development of small molecule antagonists of TSHR may lead to therapeutic approaches for TSHR-mediated hyperthyroidism caused by constitutively activating mutations or stimulating auto-antibodies associated with Graves' disease. Graves' disease is the leading cause of hyperthyroidism and is caused by autoantibodies that stimulate TSHR (TsAbs) causing thyroid growth and unregulated overproduction of thyroid hormones and existing treatments have liabilities (agranulocytosis). In addition, TSHRs are known to be expressed in multiple extrathyroidal tissues including bone, brain, kidney, testis, fat and cells of the immune system but the role of the TSHR in these tissues is not clear. Therefore, TSHR antagonists/inverse agonists could be used as probes of extrathyroidal TSHR function. Finally, TSHR inverse agonists, which are a subclass of antagonists that inhibit agonist-independent (or basal or constitutive) TSHR signaling, could be used to inhibit TSH-independent signaling in patients with recurrent or metastatic thyroid cancer who are receiving thyroid hormone to suppress TSH.
In collaboration between scientist from the NCGC and the NIDDK, a miniaturized HTRF high-throughput screen was developed. It's a cell based assay, where an anti cAMP antibody contains a fluorescent cryptate tag (excitation 337 nm; emission 620 nm) and the acceptor is cAMP-d2 (excitation 620 nm; emission 665 nm). When antibody and cAMP-d2 interact and are excited by a 337 nm light, a FRET occurs resulting in emission at 665 nm. The assay is competition between cAMP-d2 and cAMP (from the cell lysate). The homogeneous protocol allows for one step dispense after stimulation that is automation friendly. In order to confirm specificity of the compounds to the TSHR, a confirmatory assay was conducted on a similar family member, the Luteinizing Hormone (LH) receptor, transfected into a HEK 293 cell line, using an orthogonal detection technology to measure cAMP stimulation: antibody-based Homogeneous Time Resolved Fluorescence (HTRF).
NIH Chemical Genomics Center [NCGC]
NIH Molecular Libraries Probe Centers Network [MLPCN]
Assay Provider: Marvin Gershengorn, NIDDK
Homogeneous Time Resolved Fluorescence (HTRF) cAMP Assay. HEK 293 cells stably transfected with a vector containing the LH receptor and maintained under hygromycin selection were obtained from the laboratory of Dr. Marvin Gershengorn. Compounds were assayed using a HTRF cAMP detection kit (Cisbio) on the LH receptor transfected cell line. Briefly, 750 cells were plated in 2.5 ul/well of complete media (DMEM containing 10 % FCS, and 100 uM RO 20-1724) in 1536 well solid bottom white plates and 23 nl/well compound in DMSO solution or controls was added. Following 30 minute incubation at room temperature, 2.5 ul/well of labeled d2 cAMP and 2.5 ul/well of anti-cAMP antibody (both diluted 1:20 in lysis buffer) were added to each well using a flying reagent dispenser (Aurora Discovery, San Diego) . Plates were measured using the Envision plate reader (PerkinElmer, Boston, MA) with excitation at 330 nm and emissions of 615 nm and 660 nm.
% is set by controls: 0 for no effect and ±100 for the full control effect; potency is the fitted concentration of half-maximal effect.

Compound | activity change, negative = inhibition | Potency
O=C(NCCC1=CCCCC1)C1CCCN(S(=O)(=O)c2ccccc2)C1 (centres undefined) | -0.0889% (inactive) | 
COc1ccc(NC(=O)/C(Cl)=C(/Cl)S(=O)Cc2ccccc2Cl)cn1 (centres undefined) |  | 37.9 µM (active)
Cc1cccc(N(C(=O)c2nsc(Cl)c2Cl)C(C(=O)NC2CCCC2)c2ccc(O)cc2)c1C (centres undefined) |  | 12 µM (active)
Cc1ccc(C)c(N2CCN(C(=O)C(Cc3ccccc3)n3cccc3)CC2)c1 (centres undefined) | -3.11% (inactive) | 
COc1cc(/C=C(\C#N)c2ccccn2)ccc1OCc1ccc(Cl)cc1 | -1.94% (inactive) | 
COc1ccc(CCNc2ncnc3c2[nH]c2cc(OC)c(OC)cc23)cc1OC | -3.52% (inactive) | 
COC(=O)c1ccc(C2N=C(c3cccs3)CC(c3ccccc3O)N2)cc1 (centres undefined) | -2.24% (inactive) | 
Cc1ccc(CS(=O)(=O)c2ncc(Cl)c(C(=O)Nc3nnc(C(C)C)s3)n2)cc1 | -6.84% (inactive) | 
COc1ccc(OC)c(NC(=O)c2cc(S(=O)(=O)NCc3ccco3)ccc2F)c1 | -2.65% (inactive) | 
COc1ccc(-c2cc(-c3nc4ccccn4c3NCc3ccccc3)ccc2OC)cc1 |  | 9.53 µM (active)
CN(C)c1ccc(NC(=S)c2ccc3ccccc3n2)cc1 | 1.72% (inactive) | 
OCCSc1nnc(Nc2ccccc2)s1 | 0.323% (inactive) | 
O=C(Nc1cc(S(=O)(=O)N2CCCCC2)ccc1Cl)c1ccccc1NS(=O)(=O)c1ccc(F)cc1 | -2.9% (inactive) | 
COc1ccccc1C1CCN(c2cc(O)ccc2[N+](=O)[O-])CC1 | 1.21% (inactive) | 
O=S(=O)(Nc1cccnc1)c1ccc(C2CCCCC2)cc1 | 1.64% (inactive) | 
COc1ccc(-n2ncc3c(N(C)C4CCCCC4)ncnc32)cc1 | -3.61% (inactive) | 
COc1cc([N+](=O)[O-])cc(/C=C2/SC(=S)N(Cc3ccccc3)C2=O)c1O | -3.99% (inactive) | 
O=C(Nc1ccc(Cl)c(S(=O)(=O)N2CCOCC2)c1)c1ccc(OCC2CCCO2)cc1 (centres undefined) |  | 37.9 µM (active)
COc1ccc2cc(/C=C3\SC(=S)NC3=O)c(N3CCOCC3)nc2c1 | -2.49% (inactive) | 
O=C(NC1C2CC3CC(C2)CC1C3)c1ccc2c(c1)OCO2 (centres undefined) | 1.26% (inactive) | 
COc1ccc(CNC(=O)C(c2ccco2)N(C(=O)c2snc(C(N)=O)c2N)c2cccc(OC)c2)cc1 (centres undefined) |  | 13.5 µM (active)
COc1ccc(CNC(=O)C(C)OC(=O)c2cccs2)cc1 (centres undefined) | -2.06% (inactive) | 
Cc1cccc(NC(=O)c2ccc(Cl)c(S(=O)(=O)N3CCc4ccccc43)c2)n1 | -9.41% (inactive) | 
COc1ccc(OC)c(NC(=O)CSc2ncnc3c2cnn3-c2ccccc2Cl)c1 | -8.87% (inactive) | 
CCN(c1ccccc1)S(=O)(=O)c1ccc(NC(=O)c2nc(S(C)(=O)=O)ncc2Cl)cc1 |  | 33.8 µM (active)

Compound | activity change, negative = inhibition | Potency
CC1=CC(=O)C(C(C)C)=C/C1=N/OS(=O)(=O)c1ccccc1 |  | 21.3 µM (active)
COc1ccc(CNC(=O)Cn2nc(Cc3cccnc3)c3ccccc3c2=O)cc1 | -0.39% (inactive) | 
Cc1nc(NCCc2ccccc2)c(C#N)c(C)c1[N+](=O)[O-] | -0.65% (inactive) | 
CCCC(=NC(C)CC)C1=C(O)CC(c2ccccc2)CC1=O (centres undefined) | -1.47% (inactive) | 
CC1Cc2ccccc2N1C(=O)COC(=O)/C=C/c1ccc(F)cc1 (centres undefined) | -0.809% (inactive) | 
Cc1csc(NC(=O)c2cc3c(C)nn(Cc4ccccc4Cl)c3s2)n1 | -3.84% (inactive) | 
COC(=O)c1ccc(NC(=O)c2nc(S(=O)(=O)Cc3cccc(C)c3)ncc2Cl)cc1 | -1.75% (inactive) | 
CC(=O)c1ccc(N(C(=O)CNC(=O)c2ccco2)C(C(=O)NC2CCCC2)c2ccncc2)cc1 (centres undefined) | -0.321% (inactive) | 
O=C(Nc1ncc(S(=O)(=O)c2ccc([N+](=O)[O-])cc2)s1)c1ccccc1F | -0.0884% (inactive) | 
O=C(Nc1cccc(Cl)c1)Nc1ccc(Br)cc1F | -5.11% (inactive) | 
Clc1ccc(CCNc2ncnc3nc[nH]c23)cc1 | -2.95% (inactive) | 
Cc1ccc(NC(=O)c2nc(S(=O)(=O)Cc3ccccc3C)ncc2Cl)cc1C | -0.454% (inactive) | 
COc1cc(NC(=O)Cn2nc(C(F)(F)F)c(Br)c2C)cc([N+](=O)[O-])c1 | -0.304% (inactive) | 
O=C(Nc1ncc(S(=O)(=O)c2ccc([N+](=O)[O-])cc2)s1)c1ccc2ccccc2c1 | -3.12% (inactive) | 
O=C(OCn1ncc(Cl)c(Cl)c1=O)c1ccccc1Cl | -5.91% (inactive) | 
CCCc1nnc(NC(=O)c2nc(S(=O)(=O)Cc3ccc(C)cc3)ncc2Cl)s1 | -2.21% (inactive) | 
N#Cc1c(Cl)nsc1NC(=O)c1ccccc1 | -2.2% (inactive) | 
COC(=O)CCN(Cc1cc(OC)ccc1OC)S(=O)(=O)c1ccccc1Br | 1.58% (inactive) | 
CCOC(=O)N1CCN(C(=O)c2ccc3c(c2)N=C(CC)c2cc(C)ccc2S3)CC1 | -1.95% (inactive) | 
O=C(Nc1ccccc1)c1nnsc1S(=O)(=O)c1ccc(Cl)cc1 | -4.24% (inactive) | 
CN(c1ccccc1)S(=O)(=O)c1ccc(NC(=O)c2nc(S(C)(=O)=O)ncc2Cl)cc1 |  | 30.1 µM (active)
COC(=O)c1ccc(NC(=O)Nc2ccc(F)c(Cl)c2)cc1 | -2.51% (inactive) | 
Cc1cc(-n2c(C)cc(C(=O)CSc3[nH]c(=O)cc(C(F)(F)F)c3C#N)c2C)no1 | 2.79% (inactive) | 
O=C1C(Cl)=C(Nc2ccc(O)cc2)C(=O)c2ccccc21 | -6.39% (inactive) | 

Reference: PubChem BioAssay AID602293 (National Center for Advancing Translational Sciences (NCATS), 2012)
